Laboratory results reported in PubChem BioAssay AID1159580 (chemical genetic matrix, 2015).
Among all 5,500 compounds or so, about 2,000 (36%) were called active. Not shown: some 18% with an inconclusive outcome. Rule as the data show it: active = normalized growth mostly below about 0.91 (no sharp cut-off); inconclusive = no clear call, values can overlap the other calls; inactive = mostly above about 0.92. The list shows a part of the results.

Test: chemical genetic growth profiling, strain panel (AID 1159580);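 also: tested at 20 µM; growth read once vehicle control cultures reached saturation at 30 °C; 1 = growth at the plate median or of vehicle wells; lower values mean less growth of the strain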
Details: growth OD

Measured: normalized growth

COc1ccc(OC)c(C(O)C(C)N)c1 (stereo unspecified)
inactive: S. cerevisiae deletion strains, locus YJR066W, strain TOR1, active compounds read low 0.991 | S. cerevisiae deletion strains, locus YJR075W, strain HOC1, active compounds read low 0.999 | S. cerevisiae deletion strains, locus YKL009W, strain mrt4, active compounds read low 0.995 | S. cerevisiae deletion strains, locus YKL068W, active compounds read low 0.997 | S. cerevisiae deletion strains, locus YKL085W, strain MDH1 (second series), active compounds read low 1 | S. cerevisiae deletion strains, locus YKL085W, strain MDH1, active compounds read low 1 | S. cerevisiae deletion strains, locus YKL160W, strain elf1, active compounds read low 0.983 | S. cerevisiae deletion strains, locus YKL190W, strain CNB1, active compounds read low 1.02 | S. cerevisiae deletion strains, locus YKR001C, strain vps1, active compounds read low 1 | S. cerevisiae deletion strains, locus YKR026C, strain gcn3, active compounds read low 0.994 | S. cerevisiae deletion strains, locus YKR091W, strain srl3, active compounds read low 0.989 | S. cerevisiae deletion strains, locus YLL001W, strain dnm1, active compounds read low 0.972 | S. cerevisiae deletion strains, locus YLL026W, active compounds read low 0.99 | S. cerevisiae deletion strains, locus YLL041C, strain sdh2, active compounds read low 1 | S. cerevisiae deletion strains, locus YLR027C, strain aat2, active compounds read low 0.987 | S. cerevisiae deletion strains, locus YLR039C, strain RIC1, active compounds read low 1.07 | S. cerevisiae deletion strains, locus YLR058C, strain SHM2, active compounds read low 1.01 | S. cerevisiae deletion strains, locus YLR102C, strain apc9, active compounds read low 0.992 | S. cerevisiae deletion strains, locus YLR113W, strain HOG1, active compounds read low 1.08 | S. cerevisiae deletion strains, locus YLR221C, strain rsa3, active compounds read low 0.994 | S. cerevisiae deletion strains, locus YLR258W, strain gsy2, active compounds read low 1.01 | S. cerevisiae deletion strains, locus YLR262C, strain YPT6 (second series), active compounds read low 0.999 | S. cerevisiae deletion strains, locus YLR262C, strain YPT6, active compounds read low 1.08 | S. cerevisiae deletion strains, locus YLR268W, strain sec22, active compounds read low 1 | S. cerevisiae deletion strains, locus YLR320W, strain mms22, active compounds read low 0.989 | S. cerevisiae deletion strains, locus YLR330W, strain CHS5, active compounds read low 1.01 | S. cerevisiae deletion strains, locus YLR342W, strain FKS1 (second series), active compounds read low 1.01 | S. cerevisiae deletion strains, locus YLR342W, strain FKS1, active compounds read low 0.976 | S. cerevisiae deletion strains, locus YLR357W, strain rsc2, active compounds read low 0.971 | S. cerevisiae deletion strains, locus YLR370C, strain arc18, active compounds read low 0.988 | S. cerevisiae deletion strains, locus YLR371W, strain rom2, active compounds read low 0.989 | S. cerevisiae deletion strains, locus YLR384C, strain iki3, active compounds read low 0.987 | S. cerevisiae deletion strains, locus YLR418C, strain cdc73, active compounds read low 1.02 | S. cerevisiae deletion strains, locus YML016C, strain PPZ1, active compounds read low 1.02 | S. cerevisiae deletion strains, locus YML032C, strain rad52, active compounds read low 0.977 | S. cerevisiae deletion strains, locus YML120C, strain ndi1, active compounds read low 0.997 | S. cerevisiae deletion strains, locus YML124C, strain tub3, active compounds read low 0.993 | S. cerevisiae deletion strains, locus YMR078C, strain ctf18, active compounds read low 0.987 | S. cerevisiae deletion strains, locus YMR125W, strain sto1, active compounds read low 0.994 | S. cerevisiae deletion strains, locus YMR129W, active compounds read low 0.978 | S. cerevisiae deletion strains, locus YMR205C, strain PFK2, active compounds read low 1 | S. cerevisiae deletion strains, locus YMR223W, strain ubp8, active compounds read low 0.996 | S. cerevisiae deletion strains, locus YMR231W, strain pep5, active compounds read low 0.99 | S. cerevisiae deletion strains, locus YMR263W, strain SAP30, active compounds read low 1.03 | S. cerevisiae deletion strains, locus YMR307W, strain GAS1, active compounds read low 0.992 | S. cerevisiae deletion strains, locus YNL067W, strain RPL9B, active compounds read low 1.02 | S. cerevisiae deletion strains, locus YNL071W, strain lat1, active compounds read low 1 | S. cerevisiae deletion strains, locus YNL128W, strain TEP1, active compounds read low 1.01 | S. cerevisiae deletion strains, locus YNL153C, strain GIM3, active compounds read low 1.04 | S. cerevisiae deletion strains, locus YNL175C, strain NOP13, active compounds read low 0.996 | S. cerevisiae deletion strains, locus YNL183C, strain NPR1, active compounds read low 1.01 | S. cerevisiae deletion strains, locus YNL197C, strain WHI3, active compounds read low 1.01 | S. cerevisiae deletion strains, locus YNL209W, strain ssb2, active compounds read low 1 | S. cerevisiae deletion strains, locus YNL224C, strain SQS1, active compounds read low 1.01 | S. cerevisiae deletion strains, locus YNL233W, strain BNI4, active compounds read low 1.02 | S. cerevisiae deletion strains, locus YNL248C, strain rpa49, active compounds read low 0.997 | S. cerevisiae deletion strains, locus YNL250W, strain rad50, active compounds read low 0.978 | S. cerevisiae deletion strains, locus YNL271C, strain bni1, active compounds read low 1 | S. cerevisiae deletion strains, locus YNL298W, strain CLA4, active compounds read low 1 | S. cerevisiae deletion strains, locus YNL307C, strain MCK1, active compounds read low 0.976 | S. cerevisiae deletion strains, locus YNL322C, strain KRE1 (second series), active compounds read low 0.991 | S. cerevisiae deletion strains, locus YNL322C, strain KRE1, active compounds read low 1.01 | S. cerevisiae deletion strains, locus YNR049C, strain mso1, active compounds read low 0.99 | S. cerevisiae deletion strains, locus YNR052C, strain pop2, active compounds read low 0.992 | S. cerevisiae deletion strains, locus YOL006C, strain TOP1, active compounds read low 1.13 | S. cerevisiae deletion strains, locus YOL012C, strain htz1 1.17 | S. cerevisiae deletion strains, locus YOL147C, strain pex11, active compounds read low 0.979 | S. cerevisiae deletion strains, locus YOR001W, strain rrp6, active compounds read low 0.992 | S. cerevisiae deletion strains, locus YOR061W, strain CKA2, active compounds read low 1.02 | S. cerevisiae deletion strains, locus YOR069W, strain VPS5, active compounds read low 1.01 | S. cerevisiae deletion strains, locus YOR070C, strain gyp1, active compounds read low 0.999 | S. cerevisiae deletion strains, locus YOR080W, strain dia2, active compounds read low 0.99 | S. cerevisiae deletion strains, locus YOR083W, strain WHI5 (second series), active compounds read low 1.01 | S. cerevisiae deletion strains, locus YOR083W, strain WHI5, active compounds read low 0.961 | S. cerevisiae deletion strains, locus YOR106W, strain vam3, active compounds read low 0.986 | S. cerevisiae deletion strains, locus YOR136W, strain idh2, active compounds read low 0.982 | S. cerevisiae deletion strains, locus YOR144C, strain elg1, active compounds read low 0.985 | S. cerevisiae deletion strains, locus YOR184W, strain ser1, active compounds read low 0.978 | S. cerevisiae deletion strains, locus YOR231W, strain MKK1, active compounds read low 1.07 | S. cerevisiae deletion strains, locus YOR265W, strain rbl2, active compounds read low 0.997 | S. cerevisiae deletion strains, locus YOR270C, strain vph1, active compounds read low 1.01 | S. cerevisiae deletion strains, locus YOR290C, strain snf2, active compounds read low 1.01 | S. cerevisiae deletion strains, locus YOR316C, strain cot1, active compounds read low 0.991 | S. cerevisiae deletion strains, locus YPL051W, strain arl3, active compounds read low 0.991 | S. cerevisiae deletion strains, locus YPL055C, strain LGE1, active compounds read low 1.06 | S. cerevisiae deletion strains, locus YPL078C, strain atp4, active compounds read low 0.961 | S. cerevisiae deletion strains, locus YPL106C, strain sse1, active compounds read low 1.01 | S. cerevisiae deletion strains, locus YPL240C, strain hsp82, active compounds read low 0.991 | S. cerevisiae deletion strains, locus YPL241C, strain CIN2, active compounds read low 1.01 | S. cerevisiae deletion strains, locus YPL256C, strain CLN2, active compounds read low 1.06 | S. cerevisiae deletion strains, locus YPR119W, strain clb2, active compounds read low 0.988 | S. cerevisiae deletion strains, locus YPR141C, strain kar3, active compounds read low 0.984 | S. cerevisiae deletion strains, locus YPR163C, strain tif3, active compounds read low 0.98 | S. cerevisiae deletion strains, locus YPR167C, strain met16, active compounds read low 0.996 | S. cerevisiae deletion strains, strain wtn01, active compounds read low 1.01 | S. cerevisiae strains, strain wild type, active compounds read low 1.01
